Source: PubChem
RECQ1 inh – RECQ1 (human) helicase inhibition. P46063. RECQ1 DNA unwinding, red fluorescence kinetic read. Potency, µM (highest dose often 57.3 µM), for the others: at the top dose activity, negative = inhibition, most hits filed as inhibitors. 240,000 tested, 0.54% active. AID 2549;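 note: plate controls were vehicle for no effect and no enzyme for full effect; nearly all actives have a fitted effect of over 30% in size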
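50 nM RECQ1T1 preincubated 15 min with compound in Tris pH 8.0 buffer with MgCl2, DTT, Tween-20 and 2.5 ug/ml poly(dI-dC); started with 200 nM TAMRA/BHQ-2 forked duplex and 2 mM ATP. Unwinding read as fluorescence (525/598 nm), two reads 2 h apart.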
TDP1 block – inhibitors of human tyrosyl-DNA phosphodiesterase TDP1. Q9NUW8. recombinant TDP1, AlphaScreen DNA substrate cleavage. Potency, µM (top dose mostly 130 µM), for the others: at the highest dose activity change, negative = inhibition, usual class: inhibitors. 350,000 tested, 0.28% active. AID 485290; note: nearly all actives have a fitted effect of over 40% in size
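Compounds were preincubated with Tdp1 (1 nM final) for 15 min at room temperature before substrate (15 nM final) started a 5 min reaction; beads (10 ug/ml final) were then added for 10 min before AlphaScreen detection.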
BLM helicase inh – blocks DNA unwinding by human BLM helicase; 350,000 tested, 0.2% active; AID 2528; Potency, µM (doses to about 56.1 µM), inactives show top-dose activity change, negative = inhibition, most hits filed as inhibitors; recombinant BLM DNA unwinding, fluorescence dequenching;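 note: plate controls were vehicle for no effect and no enzyme for full effect; nearly all actives have a fitted effect of over 35% in size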
GCN5L2 inh – blocks human GCN5L2 histone acetyltransferase | AID 504327 | Q92830 | 390,000 tested, 0.21% active | GCN5L2 HAT assay, ThioGlo1 CoA-SH fluorescence | Potency, µM (doses to about 58.9 µM), without a hit: at the top dose activity change, negative = inhibition, hits mostly inhibitors
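Preincubate 20nM GCN5L2 with compound 15 min, RT → add 50uM ThioGlo1 + 75uM H3(1-25) + 70uM acetyl-CoA → read fluorescence 0 and 20 min. Primary qHTS; fluorescent artifacts likely.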
APE1 inh – blocks human APE1 abasic DNA cleavage. P27695. recombinant APE1, TAMRA/BHQ-2 abasic DNA cleavage fluorescence. Potency, µM (top dose mostly 65.8 µM), for inactives: top-dose activity change, negative = inhibition, most hits filed as inhibitors. 350,000 tested, 0.35% active;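 note: plate controls were vehicle for no effect and reference inhibitor for full effect; nearly all actives have a fitted effect of over 55% in size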
Target sequence (P27695 whole entry, looked up): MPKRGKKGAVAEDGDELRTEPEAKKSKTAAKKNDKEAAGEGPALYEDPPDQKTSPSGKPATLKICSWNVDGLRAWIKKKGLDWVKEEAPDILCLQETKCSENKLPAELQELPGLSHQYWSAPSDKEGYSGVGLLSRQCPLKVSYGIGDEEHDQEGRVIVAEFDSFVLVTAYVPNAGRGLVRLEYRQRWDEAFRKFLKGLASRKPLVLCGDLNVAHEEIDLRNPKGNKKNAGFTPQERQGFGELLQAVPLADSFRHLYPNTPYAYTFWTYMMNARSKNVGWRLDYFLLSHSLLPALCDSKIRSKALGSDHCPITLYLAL
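Activity was derived from the fluorescence gain between first and third kinetic reads (60 s intervals, ex 525/em 598 nm) after 50 nM THF-abasic TAMRA/BHQ-2 duplex was added to 0.75 nM APE1 preincubated 15 min with compound.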
* hit, by the source's call; i = inactive; u = inconclusive; x = not tested or not shown; ! = not confirmed by another sample; [ ] = remark or other dose. Sampled rows, rich in hits. Any-hit rate of the full collection: about 0.87%. Calls come from the whole dose curve; as a rule, active = well fitted curve in the direction sought with a large enough effect; inconclusive = small, poorly fitted or top-dose-only effect, or another doubt; inactive = no such curve, though single readings can be large; an effect the other way counts as inactive or inconclusive. Unless noted, % is set by controls: 0 for no effect and ±100 for the full control effect; potency is the fitted concentration of half-maximal effect.

SMILES	RECQ1 inh	TDP1 block	BLM helicase inh	GCN5L2 inh	APE1 inh
C/C(=N\NC(=O)c1ccccc1O)c1ccc(NC(=O)Cc2ccccc2)cc1	x	56.2µM*	-9.7%	-22.7%	-37.8%
Cc1cc(C)c(S(=O)(=O)/N=C2/C=C(SCC(=O)O)C(=O)c3ccccc32)cc1C	u	9.8%	31.6µM*	-29.0%	u
Cc1ccc(C(=O)N/N=C/c2ccc([N+](=O)[O-])s2)cc1	-5.4%	u	-18.4%	-10.1%	u
Cc1ccc(OCc2nnc(NC(=O)c3ccco3)s2)cc1	u	3.4%	-4.0%	-10.0%	-1.3%
O=C(c1ccco1)N(c1ccccn1)c1ccccn1	7.3%	4.7%	2.6%	2.0%	1.2%
CCc1ccc(C(=O)c2cn(Cc3ccc(F)cc3)c3cc(OC)c(OC)cc3c2=O)cc1	x	3.5%	-8.0%	-11.4%	x
O=C(O)CCNc1ccc(NCCC(=O)O)c2c1C(=O)c1ccccc1C2=O	x	x	u	-14.8%	6.7µM*
CCCCCCNC(=O)N[C@H](C(=O)NCCC[C@H]1CN2C(=NC[C@H]2C)N1CCC(c1ccccc1)c1ccccc1)C(C)O (some centres not stated)	i	3.5%	0.7%	7.94µM*	u
CCOc1ccccc1C(=O)N/N=C/c1coc2ccc(C)cc2c1=O	x	35.5µM*	-10.6%	-2.8%	-13.5%
O=C(c1coc(=O)c(Br)c1)N1CCCc2ccccc21	35.5µM*	x	u	-17.2%	u
CCOC(=O)N/N=C1/C[C@@H](O)[C@@H](O)[C@@H]2[C@H]3C(=O)N(c4ccc(F)cc4F)C(=O)[C@@H]3CC[C@H]12	-1.0%[11.5 µM]	4.8%[21 µM]	-3.0%[12.4 µM]	x	-11.1%[12.4 µM]
CC1O[C@@H](OC2C(COC3OC(CO)C(O)[C@H](O)C3O)OC(OC3CC[C@]4(C)C(CC[C@@]5(C)[C@@H]4CC=C4[C@@H]6CC(C)(C)CC[C@]6(CO)C(O)C[C@]45C)C3(C)C)C(O)C2O)C(O)C(O)C1O (some centres not stated)	x	0.6%	x	-3.0%	-19.0%
CCN(CC)N=Nc1ccc(C(=O)O)cc1	-8.3%	3.4%	5.1%	-2.4%	4.2%
COc1cccc(C2CC(=O)N3CN(c4cccc(Cl)c4C)CSC3=C2C#N)c1OC (configuration not stated)	-2.7%	5.2%	-4.2%	22.4µM*	-2.0%
CC1(C)S[C@@H]2[C@H](NC(=O)[C@H](N)c3ccccc3)C(=O)N2[C@H]1C(=O)O	20µM*!	22.4µM*!	u	-9.9%	10µM*!
O=C(COC(=O)Cc1ccc(Cl)cc1)NCc1ccco1	x	11.2µM*	x	-13.7%	u
O=c1c2cc(F)ccc2sn1-c1ccc(F)cc1	x	-0.2%	x	1.78µM*	17.2%
O=C(COC(=O)Cc1ccc(Cl)c(Cl)c1)NCc1ccco1	x	-0.2%	x	-2.4%	20.6%
O=S(=O)(O)c1ccc2c(N=Nc3ccc(S(=O)(=O)O)c4ccccc34)c(O)c(S(=O)(=O)O)cc2c1	x	u	-2.3%	-8.8%	x
CC(C)C[C@H](NC(=O)c1nc[nH]c1C(=O)N[C@@H](CCCCNC(=O)OC(C)(C)C)C(=O)OC(C)(C)C)C(=O)OCc1ccccc1	x	x	-13.2%	-16.1%	3.8%
COC(=O)Cc1c(C)c2cc3c(c(C)c2oc1=O)OCN(CCc1ccc(OC)cc1)C3	x	4.9%	-7.7%	31.6µM*	x
Cc1ccc(NS(=O)(=O)c2cc3c(cc2C)OCC(=O)N3)cc1C	x	1.0%	x	x	x
CC(C)(C)C(=O)OCC(=O)[C@H]1CC[C@H]2[C@@H]3CCC4=CC(=O)CC[C@]4(C)[C@H]3CC[C@]12C	x	x	x	x	11.0%
Cc1ccc(-c2nn(-c3ccccc3)cc2C(=O)O)o1	31.6µM*	u	0.6%	u	u
COc1ccc(NC(=O)COC(=O)c2cc3c(s2)CCC3)cc1	x	14.1µM*	x	-20.2%	5.32µM*
SMILES	RECQ1 inh	TDP1 block	BLM helicase inh	GCN5L2 inh	APE1 inh
O=C1C=C(Nc2ccc(O)cc2)C(=O)c2ccccc21	0.5%	u	u	1.7%	-7.2%
COc1cc(C(=O)OCC(=O)N(CC(C)C)C2CCS(=O)(=O)C2)cc(OC)c1C (configuration not stated)	x	31.6µM*	x	-4.3%	-37.3%
COc1cc2cc(Oc3ccc4ccc(=O)oc4c3)c(=O)oc2cc1O[C@@H]1O[C@H](CO)[C@@H](O)[C@H](O)[C@H]1O	x	25.1µM*	x	-25.5%	-39.0%
CCCCC(=O)Nc1ccc(C(=O)NNC(=O)CCc2ccccc2)cc1	-22.3%	x	-9.0%	23.3%	-3.6%
O=c1c(-c2ccccc2)nc2cnc(N3CCNCC3)nc2n1Cc1cccs1	-4.8%	x	4.4%	-28.8%	3.0%
Cc1ccc2c(CC(=O)OCc3cc(=O)n4c(n3)sc3ccccc34)coc2c1	u	25.1µM*	-16.3%	-13.6%	u
